Shown are actives, neighbours in structure and some others; about 5.9% of the full set was active somewhere.
ATXN viability = reduces viability in counter-screen for ATXN expression inhibitors; S2 cells (HEK-293 line with an ATXN2-luciferase reporter) viability, CellTiter-Fluor protease fluorescence, 24 h; Potency, µM (highest dose often 56.7 µM), hits mostly cytotoxic; 400,000 compounds, 0.49% hits; AID 651635; further: nearly all actives have a fitted effect of over 40% in size
TGFb inhibitor = inhibitors of TGF-b signaling; Potency, µM (series often up to 46.1 µM), without a hit: at the top dose activity, negative = inhibition, actives largely listed as inhibitors; HepG2 CAGA-GFP TGF-b/SMAD3 reporter, GFP fluorescence, 18 h; TGF-beta stimulated, 500 pg/mL final; 410,000 compounds, 1.2% hits; further: on the % scale 0 is the no-effect control and ±100 the full control effect; nearly all actives have a fitted effect of over 65% in size
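Inhibition was scored as loss of TGF-beta-induced (500 pg/mL final, 18 hours, 37 degrees C) GFP in HEPG2 cells carrying a CAGA-GFP reporter, in DMEM with 1% FBS. Well GFP was summed per cell; Activity was normalised to unstimulated and stimulated DMSO wells, then concentration-response fitting.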
KB-V1 MDR tox = kills drug-selected multidrug resistant KB-V1 cells | Potency, µM (doses to about 46.1 µM), actives largely listed as cytotoxic | KB-V1 MDR cells viability, CellTiter-Glo, 72 h | 400,000 compounds, 3.4% hits; further: on the % scale 0 is the no-effect control and ±100 the full control effect; nearly all actives have a fitted effect of over 60% in size
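In this primary screen, KB-V1 cells overexpressing P-gp are incubated with library compounds (lowest to highest concentration) for 72 h at 37 degrees C before a luminescent ATP viability read.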
HepG2 tox = kills HepG2 cells in TGF-b inhibitor counter-screen | Potency, µM (doses to about 46.1 µM), without a hit: at the highest dose activity change, negative = cytotoxicity, usual class: cytotoxic | HepG2 CAGA-GFP viability, ATP luminescence, 18 h | 410,000 compounds, 0.76% hits
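HepG2 CAGA-GFP cells (1000/well, DMEM with 1% FBS) received compound, then TGF-beta at 500 pg/mL final, and were incubated 18 hours at 37 degrees C. Viability was read by CellTiter-Glo luminescence. Media-only wells were set as complete cell-killing and DMSO as no toxicity.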
ATXN2 expr inh = ATXN2 expression inhibition | Potency, µM (series often up to 57 µM), for inactives: at the top dose activity change, negative = inhibition, usual class: inhibitors | HEK-293 ATXN2-luciferase reporter, luminescence, 24 h | AID 1745845 | 360,000 compounds, 0.72% hits; further: on the % scale 0 is the no-effect control and ±100 the full control effect; nearly all actives have a fitted effect of over 55% in size
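ATXN2-luciferase reporter cells (luciferase flanked by upstream and downstream ATXN2 gene portions) were treated 24 h at 37 °C with compounds at up to 57 uM. SteadyGlo luminescence gave expression; GF-AFC fluorescence gave viability.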
KB-3-1 cytotox = kills parental KB-3-1 adenocarcinoma cells | KB-3-1 viability, CellTiter-Glo ATP luminescence, 72 h | AID 1347075 | Potency, µM (highest dose often 46.1 µM), usual class: cytotoxic | 400,000 compounds, 1.4% hits; further: on the % scale 0 is the no-effect control and ±100 the full control effect; nearly all actives have a fitted effect of over 60% in size
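Luminescent ATP read-out (CellTiter-Glo) measures survival of drug-naive KB-3-1 cells after 72 h compound exposure at 37 °C. Titration series was screened from lowest to highest concentration, with DMSO vehicle plates as background controls.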
Numbers without * were called inactive; i = inactive; ? = inconclusive; · = no result shown; ! = not confirmed by another sample; [ ] = remark or other dose. The call rests on the fitted dose curve; in most records, active means well fitted curve in the direction sought with a large enough effect; inconclusive means small, poorly fitted or top-dose-only effect, or another doubt; inactive means no such curve, though single readings can be large; an effect the other way counts as inactive or inconclusive. Potency means the concentration at half of the fitted maximal effect.

SMILES	ATXN viability	TGFb inhibitor	KB-V1 MDR tox	HepG2 tox	ATXN2 expr inh	KB-3-1 cytotox
CC1(c2nnc(-c3ccccc3)o2)CC(c2ccc([N+](=O)[O-])cc2)=NO1 (stereo not given)	?	21%	21µM*	2%	-34%	10µM*
COc1ccc(Cl)cc1NC(=O)Cn1nc(C(F)(F)F)c2c1CCCC2	?	13µM*	i	-30%	-30%	i
N#Cc1ccccc1Cn1c(SCC(=O)Nc2ccc(F)cc2)nc2ccccc21	?	-11%	i	-27%	-4%	i
CCCCN(C=O)c1c(CC)nc2ccc(C(=O)Nc3cc(-c4ccccc4)ccc3OC)cn12	i	7.1µM*	23µM*	-11%	?	?
O=C(Nc1c(Cl)cccc1Cl)c1cccc2c1C(=O)N(C1CCCCC1)C2	i	-13%	i	-6%	-7%	i
CC1(C(=O)NS(=O)(=O)Cc2ccccc2C(F)(F)F)CCN1C(=O)Cc1cccs1 (stereo not given)	i	32%	i	-32%	1%	i
Cn1nc([N+](=O)[O-])c(C(C#N)c2ccccn2)c(Cl)c1=O (stereo not given)	?	?	i	13µM*	·	i
Cc1ccc(NC(=O)C(c2ccccc2)N2CCN(CC(=O)NC3CC3)CC2)cc1 (stereo not given)	i	1%	21µM*	-3%	1%	i
Cc1cccc2cc(CN(Cc3cccs3)S(=O)(=O)c3ccc4c(c3)OCCO4)c(=O)[nH]c12	i	-14%	5.2µM*	-19%	-1%	?
Cc1ccccc1NC(=O)c1c(NC(=O)C(F)(F)F)sc2c1CCCCC2	·	1.4µM*	·	-38%	·	·
CCCCCCn1c(N2CCN(c3cccc(Cl)c3)CC2)nc2c1c(=O)[nH]c(=O)n2C	i	-13%	16µM*	-5%	-15%	?
C=C1C(=C/C=C2\CCC[C@]3(C)[C@@H]([C@H](C)/C=C/[C@@H](O)C4CC4)CC[C@@H]23)C[C@@H](O)C[C@@H]1O	i	·	·	·	?	·
Cc1cc([N+](=O)[O-])ccc1-c1ccc(C2Nc3ccccc3C(=O)N2O)o1 (stereo not given)	?	-1%	i	-36%	?	23µM*
COc1cccc(NC(=O)c2oc3ccccc3c2NC(=O)COc2ccccc2C)c1	i	?	i	-8%	17%	i
COc1cccc(-n2cc(C(=O)Oc3cccc(C(F)(F)F)c3)c3ccccc3c2=O)c1	·	30%	i	1%	·	i
COc1ccc(O)c(/C=N/Nc2nc(Nc3ccccc3)nc(-n3nc(C)cc3C)n2)c1	?	?	?	-48%	?	15µM*
Cc1cc(C)c(C)c(S(=O)(=O)NCC(=O)NCc2ccco2)c1C	i	13%	18µM*	6%	4%	i
C/C(=N\NC(=O)C(=O)Nc1cc(Cl)ccc1Cl)c1ccncc1	i	-17%	i	-6%	-12%	i
O=C(Nc1ccccc1N1CCOCC1)c1cc(-c2ccncc2)nc2ccccc12	?	2%	18µM*	12%	-35%	i
Cc1nc2scc(C)n2c(=O)c1S(=O)(=O)Nc1ccc(F)cc1	i	5%	i	0%	-2%	i
CS(=O)(=O)N1CCN(C(=O)CCc2ccccc2)CC1	?	3%	i	16%	-5%	i
COC(=O)C1CCN(C2=C(NS(=O)(=O)c3ccc(Cl)cc3)C(=O)c3ccccc3C2=O)CC1	?	?	i	-64%	-25%	?
O=C(CC[C@H]1O[C@@H](n2ccc(=O)[nH]c2=O)[C@H](O)[C@@H]1O)N[C@@H](Cc1ccccc1)C(=O)NCC1CCCCC1	i	-6%	i	4%	-8%	i
Nc1ccc2cccnc2c1	·	-2%	?	-16%	·	?
COC(=O)c1cc(OC)c(OC)cc1NC(=O)c1ccc2c(c1)CCN2S(C)(=O)=O	i	5%	i	2%	5%	i
SMILES	ATXN viability	TGFb inhibitor	KB-V1 MDR tox	HepG2 tox	ATXN2 expr inh	KB-3-1 cytotox
CCN(CC)c1ccc(/C=C/c2ccnc3ccccc23)cc1	·	105%	i	-45%	·	?
CSc1cccc(NC(=O)C2CCCN(c3ncnc4c3nc3n4CCCCC3)C2)c1 (stereo not given)	i	-1%	15µM*	-4%	?	?
COc1ccc(C(=O)NC(=S)NNC(=O)c2ccc(NC(=O)C(C)C)cc2)cc1	i	-23%	2.6µM*	-9%	?	?
NS(=O)(=O)c1ccc(CCNc2ncnc3c2cnn3-c2cccc(Cl)c2)cc1	?	?	i	-40%	?	i
Nc1ccccc1SCC(=O)Nc1nc(-c2ccccc2)cs1	i	-2%	?	-19%	13%	4.1µM*
Cc1c(C(=O)Oc2cccc3cccnc23)oc2ccccc12	i	?	i	11µM*	-12%	i
Cc1c2cnccc2c(C)c2c1oc1ccccc12	i	?	12µM*	-44%	21%	?
Cc1ccc(C(=O)NCc2ccccc2)cc1NC(=O)c1nsc2ccccc12	?	?	?	-33%	8%	?
COc1ccc(C)cc1S(=O)(=O)N1CCN(c2cccc(Cl)c2)CC1	i	?	i	-41%	-24%	i
O=c1cc(/C=C/c2cccs2)[nH]c2ccccc12	i	-2%	?	-37%	18%	?
COc1cc(N)ccc1Nc1c2ccccc2nc2ccccc12	·	?	i	-74%	?	i
CCCCNS(=O)(=O)c1cc(-c2nn(C)c(=O)c3ccccc23)ccc1C	i	0%	?	-1%	-12%	16µM*
O=C(Nc1ccc(Br)cc1)c1cc(S(=O)(=O)NC2CCCC2)ccc1F	?	?	?	-61%	?	21µM*
COc1ccc(Nc2oc(COc3ccc(C)cc3)nc2C#N)cc1	·	?	i	-23%	·	i
CCc1cccc2[nH]c3cc([N+](=O)[O-])ccc3c12	i	-5%	13µM*	-43%	-28%	?
Cc1nc([N+](=O)[O-])cn1-c1ccc([N+](=O)[O-])cc1	i	·	·	·	5%	·
Cc1ccccc1CN1C(=O)C(O)(c2c[nH]c3ccccc23)c2cc(Cl)ccc21 (stereo not given)	i	16µM*	i	11µM*	-24%	i
Oc1cccc2[nH]ccc12	i	·	·	·	8%	·
CCn1ncc(C2=NOC(C(=O)NCC(C)C)C2)c1C (stereo not given)	?	17%	i	-5%	-30%	i
CCc1cc(-c2cnnn2Cc2ccccc2)ccc1-c1cn(CC(C)C)nn1	?	?	10µM*	-61%	?	?

Source: PubChem BioAssay (National Center for Advancing Translational Sciences (NCATS))
